PubChem BioAssay AID1159580 (chemical genetic matrix, 2015)
Several values for one entry are separate records, joined by “and”; a condition that tells them apart may be missing. Identical values can stand only once. Screen size: about 5,500 compounds; about 2,000 (36%) were called active. Roughly 18% stayed inconclusive and do not appear here. Rule as the data show it: active = normalized growth mostly below about 0.91 (no sharp cut-off); inconclusive = no clear call, values can overlap the other calls; inactive = mostly above about 0.92. The list shows a part of the results.

Assay: chemical genetic growth profiling, strain panel (AID 1159580);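 also: tested at 20 µM; growth read once vehicle control cultures reached saturation at 30 °C; 1 = growth at the plate median or of vehicle wells; lower values mean less growth of the strain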
Details: growth OD

Measured: normalized growth

CC1(C)O[C@@H]2CC3C4CCC5=CC(=O)CCC5(C)C4(F)C(O)CC3(C)[C@]2(C(=O)CCl)O1 (stereo partly specified)
inactive: S. cerevisiae deletion strains, locus YAL013W, strain DEP1, stronger effect = lower value 0.996 | S. cerevisiae deletion strains, locus YBR021W, strain FUR4, stronger effect = lower value 1.04 | S. cerevisiae deletion strains, locus YBR229C, strain ROT2, stronger effect = lower value 1 | S. cerevisiae deletion strains, locus YCL029C, strain bik1, stronger effect = lower value 1 | S. cerevisiae deletion strains, locus YDL035C, strain GPR1, stronger effect = lower value 0.979 | S. cerevisiae deletion strains, locus YDL074C, strain BRE1, stronger effect = lower value 1.02 | S. cerevisiae deletion strains, locus YDL101C, strain DUN1, stronger effect = lower value 0.994 | S. cerevisiae deletion strains, locus YDL134C, strain PPH21, stronger effect = lower value 0.994 | S. cerevisiae deletion strains, locus YDL185W, strain tfp1, stronger effect = lower value 0.967 | S. cerevisiae deletion strains, locus YDL192W, strain arf1, stronger effect = lower value 0.986 | S. cerevisiae deletion strains, locus YDR101C, strain arx1, stronger effect = lower value 1.03 | S. cerevisiae deletion strains, locus YDR150W, strain NUM1, stronger effect = lower value 0.981 | S. cerevisiae deletion strains, locus YDR162C, strain NBP2, stronger effect = lower value 0.963 | S. cerevisiae deletion strains, locus YDR318W, strain mcm21, stronger effect = lower value 0.979 | S. cerevisiae deletion strains, locus YDR388W, stronger effect = lower value 0.996 | S. cerevisiae deletion strains, locus YDR502C, strain sam2, stronger effect = lower value 0.99 | S. cerevisiae deletion strains, locus YEL061C, strain CIN8, stronger effect = lower value 0.998 | S. cerevisiae deletion strains, locus YER110C, stronger effect = lower value 0.975 | S. cerevisiae deletion strains, locus YER155C, strain BEM2, stronger effect = lower value 1.01 | S. cerevisiae deletion strains, locus YER167W, strain BCK2, stronger effect = lower value 0.994 | S. cerevisiae deletion strains, locus YGL078C, strain dbp3, stronger effect = lower value 0.993 | S. cerevisiae deletion strains, locus YGL086W, strain mad1, stronger effect = lower value 1.01 | S. cerevisiae deletion strains, locus YGL248W, strain PDE1, stronger effect = lower value 1 | S. cerevisiae deletion strains, locus YGR078C, strain PAC10, stronger effect = lower value 1.01 | S. cerevisiae deletion strains, locus YGR135W, strain pre9, stronger effect = lower value 0.973 | S. cerevisiae deletion strains, locus YGR252W, strain gcn5, stronger effect = lower value 1.02 | S. cerevisiae deletion strains, locus YHR030C, strain SLT2, stronger effect = lower value 0.985 and 1 | S. cerevisiae deletion strains, locus YHR079C, strain IRE1 (second series), stronger effect = lower value 0.992 | S. cerevisiae deletion strains, locus YHR079C, strain IRE1, stronger effect = lower value 1 | S. cerevisiae deletion strains, locus YHR094C, strain hxt1, stronger effect = lower value 0.998 | S. cerevisiae deletion strains, locus YHR129C, strain ARP1, stronger effect = lower value 0.996 | S. cerevisiae deletion strains, locus YHR200W, strain rpn10, stronger effect = lower value 0.988 | S. cerevisiae deletion strains, locus YIL066C, strain RNR3, stronger effect = lower value 1 | S. cerevisiae deletion strains, locus YIL073C, strain SPO22, stronger effect = lower value 0.889 | S. cerevisiae deletion strains, locus YIL125W, strain kgd1, stronger effect = lower value 1.01 | S. cerevisiae deletion strains, locus YIR030C, strain dcg1, stronger effect = lower value 0.983 | S. cerevisiae deletion strains, locus YJL095W, strain BCK1, stronger effect = lower value 1.03 and 1.02 | S. cerevisiae deletion strains, locus YJL134W, strain LCB3, stronger effect = lower value 0.989 | S. cerevisiae deletion strains, locus YJL168C, strain set2, stronger effect = lower value 1 | S. cerevisiae deletion strains, locus YJL187C, strain SWE1 (second series), stronger effect = lower value 1.01 | S. cerevisiae deletion strains, locus YJR043C, strain POL32, stronger effect = lower value 1.01 | S. cerevisiae deletion strains, locus YJR066W, strain TOR1, stronger effect = lower value 0.972 | S. cerevisiae deletion strains, locus YKL009W, strain mrt4, stronger effect = lower value 0.956 | S. cerevisiae deletion strains, locus YKL068W, stronger effect = lower value 0.98 | S. cerevisiae deletion strains, locus YKL085W, strain MDH1 (second series), stronger effect = lower value 0.975 | S. cerevisiae deletion strains, locus YKL085W, strain MDH1, stronger effect = lower value 0.975 | S. cerevisiae deletion strains, locus YKL190W, strain CNB1, stronger effect = lower value 0.977 | S. cerevisiae deletion strains, locus YKR001C, strain vps1, stronger effect = lower value 1.01 | S. cerevisiae deletion strains, locus YLR039C, strain RIC1, stronger effect = lower value 0.938 | S. cerevisiae deletion strains, locus YLR058C, strain SHM2, stronger effect = lower value 0.991 | S. cerevisiae deletion strains, locus YLR102C, strain apc9, stronger effect = lower value 0.995 | S. cerevisiae deletion strains, locus YLR113W, strain HOG1, stronger effect = lower value 1.04 | S. cerevisiae deletion strains, locus YLR262C, strain YPT6, stronger effect = lower value 0.942 | S. cerevisiae deletion strains, locus YLR268W, strain sec22, stronger effect = lower value 0.99 | S. cerevisiae deletion strains, locus YLR330W, strain CHS5, stronger effect = lower value 0.996 | S. cerevisiae deletion strains, locus YLR342W, strain FKS1 (second series), stronger effect = lower value 1.01 | S. cerevisiae deletion strains, locus YLR371W, strain rom2, stronger effect = lower value 1 | S. cerevisiae deletion strains, locus YLR418C, strain cdc73, stronger effect = lower value 0.944 | S. cerevisiae deletion strains, locus YML016C, strain PPZ1, stronger effect = lower value 1 | S. cerevisiae deletion strains, locus YML032C, strain rad52, stronger effect = lower value 1.01 | S. cerevisiae deletion strains, locus YML124C, strain tub3, stronger effect = lower value 1 | S. cerevisiae deletion strains, locus YMR078C, strain ctf18, stronger effect = lower value 0.99 | S. cerevisiae deletion strains, locus YMR223W, strain ubp8, stronger effect = lower value 0.97 | S. cerevisiae deletion strains, locus YMR263W, strain SAP30, stronger effect = lower value 1 | S. cerevisiae deletion strains, locus YMR307W, strain GAS1, stronger effect = lower value 1.01 | S. cerevisiae deletion strains, locus YNL067W, strain RPL9B, stronger effect = lower value 1.02 | S. cerevisiae deletion strains, locus YNL153C, strain GIM3, stronger effect = lower value 1.06 | S. cerevisiae deletion strains, locus YNL183C, strain NPR1, stronger effect = lower value 0.972 | S. cerevisiae deletion strains, locus YNL233W, strain BNI4, stronger effect = lower value 1.04 | S. cerevisiae deletion strains, locus YNL250W, strain rad50, stronger effect = lower value 0.987 | S. cerevisiae deletion strains, locus YNL271C, strain bni1, stronger effect = lower value 0.986 | S. cerevisiae deletion strains, locus YNL298W, strain CLA4, stronger effect = lower value 0.994 | S. cerevisiae deletion strains, locus YNL307C, strain MCK1, stronger effect = lower value 0.995 | S. cerevisiae deletion strains, locus YNR052C, strain pop2, stronger effect = lower value 0.985 | S. cerevisiae deletion strains, locus YOL006C, strain TOP1, stronger effect = lower value 1.01 | S. cerevisiae deletion strains, locus YOL012C, strain htz1 0.917 | S. cerevisiae deletion strains, locus YOL147C, strain pex11, stronger effect = lower value 0.996 | S. cerevisiae deletion strains, locus YOR061W, strain CKA2, stronger effect = lower value 0.994 | S. cerevisiae deletion strains, locus YOR069W, strain VPS5, stronger effect = lower value 0.99 | S. cerevisiae deletion strains, locus YOR136W, strain idh2, stronger effect = lower value 0.995 | S. cerevisiae deletion strains, locus YOR144C, strain elg1, stronger effect = lower value 1.01 | S. cerevisiae deletion strains, locus YOR184W, strain ser1, stronger effect = lower value 0.958 | S. cerevisiae deletion strains, locus YOR231W, strain MKK1, stronger effect = lower value 1.02 | S. cerevisiae deletion strains, locus YOR316C, strain cot1, stronger effect = lower value 0.983 | S. cerevisiae deletion strains, locus YPL256C, strain CLN2, stronger effect = lower value 0.989 | S. cerevisiae deletion strains, locus YPR119W, strain clb2, stronger effect = lower value 0.997 | S. cerevisiae deletion strains, locus YPR141C, strain kar3, stronger effect = lower value 0.99 | S. cerevisiae deletion strains, locus YPR163C, strain tif3, stronger effect = lower value 0.993 | S. cerevisiae deletion strains, locus YPR167C, strain met16, stronger effect = lower value 0.984 | S. cerevisiae deletion strains, strain wtn01, stronger effect = lower value 0.987 | S. cerevisiae strains, strain wild type, stronger effect = lower value 0.994
